Values joined by “and” are separate entries in the source; they are usually repeats but may differ in a detail not shown here. Equal values may be shown once. The campaign covered roughly 69,000 compounds. About 2,600 (3.8%) were called active. Cut-off read from the data, not from the text of the source: active = activity change below about -70% (passing the limit was not always enough); inconclusive = no clear call, values can overlap the other calls. The sample as a whole holds a higher share of actives than the screen did. More than one record can exist for a structure, and the calls need not agree.
Test: inhibitors of Toxoplasma growth in IFN-γ-primed hosts – cell-based, primary screen (AID 1259416);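 note: host cells are HeLa cells infected with Toxoplasma gondii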
Conditions: Toxoplasma gondii growth in IFN-gamma-treated host cells; stronger effect = lower value; concentration not given here

SMILES	activity change, negative = inhibition
C[C@@H]1CCCCO[C@H](CN(C)C(=O)Nc2ccccc2)[C@H](C)CN([C@H](C)CO)C(=O)c2cc(NC(=O)Nc3ccccc3)ccc2O1	72.5% (inactive)
Cc1ccc(N2CC3(CCN(C(=O)COc4ccccc4)C3)CC2=O)cc1 (centres undefined)	-15.8% (inactive)
COc1ccccc1NC(=O)c1nnn(Cc2nc(-c3ccc(C)cc3)oc2C)c1C	-82.9% (active)
C[C@H]1CN([C@@H](C)CO)C(=O)c2ccccc2-c2ccccc2CO[C@H]1CN(C)S(=O)(=O)c1cccc(C#N)c1	5.72% (inactive)
COCC#Cc1ccc([C@@H]2[C@@H](CO)N3CCCCN(C(=O)NC4CCCC4)C[C@H]23)cc1	-18.5% (inactive)
N#C/C(=C\c1ccc(O)c(O)c1)C(=O)NCc1ccccc1	5.59% (inactive)
COc1ccc(NS(=O)(=O)c2ccc(NC(=S)NC(=O)c3cccs3)cc2)nn1	1.98% (inactive)
COc1ccc(S(=O)(=O)Nc2ccc3c(c2)C(=O)N([C@@H](C)CO)C[C@H](C)[C@H](CN(C)Cc2ccc(C(F)(F)F)cc2)OCCCC[C@@H](C)O3)cc1	-47% (inactive)
CC(C)Oc1cccc(-c2csc(C(N)=O)c2)c1	65.6% (inactive)
Cc1nc(C)c(S(=O)(=O)NC(CCN2CCOCC2)c2ccccc2)s1 (centres undefined)	12.7% (inactive)
Cc1nc(CN2CCCn3nnc(COC(C)C)c3C2)cs1	9.42% (inactive)
Cc1nn(-c2ccccc2)c(C)c1-c1ccnc(NCc2cnc3ccccn23)n1	-82.8% (active)
O=C(O)CC1CCC(c2ccc(-c3ccc(Nc4ccc(C(F)(F)F)nc4)cn3)cc2)CC1 (centres undefined)	-61.2% (inactive)
Cc1nc(-c2cccc(F)c2)sc1CCNC(=O)C12CC3CC(CC(C3)C1)C2	-46.4% (inactive)
Cc1ccccc1C(=O)NCCc1csc(-c2ccc(F)cc2)n1	-18% (inactive)
CC(C)NS(=O)(=O)c1ccc(OCC(=O)N2CCCCCC2)cc1	1.18% (inactive)
O=C(Nc1cnc2n1CCCC2)c1ccccc1-n1cncn1	-1.83% (inactive)
COCc1cnc2n1CCN(C(=O)c1oc3ccccc3c1C)C2C (centres undefined)	1.32% (inactive)
Cc1cccc(C2c3[nH]c4ccccc4c3CCN2C(=O)c2ccccc2C)c1 (centres undefined)	-84.7% (active)
COc1cccc(OCC(=O)NCCc2sc(-c3cccc(F)c3)nc2C)c1	11.4% (inactive)

SMILES	activity change, negative = inhibition
COCCn1cc(-c2nc(C(=O)NCCc3cccnc3)c3ccccn23)nc1C	-8.4% (inactive)
COc1ccc2c3c(n(C)c2c1)[C@H](CO)N(Cc1ccccc1Cl)CC31CN(C(=O)CN(C)C)C1	-29.5% (inactive)
S=C(NCCCc1cnc[nH]1)NCCCN(Cc1ccc(Cl)c(Cl)c1)c1ccc(Br)cn1	-78.1% (active)
O=S(=O)(NCCC1=CCCCC1)c1ccc(S(=O)(=O)NC2CCCCC2)cc1	-84.3% (active)
O=C(CC1COCCN1)NCCC(c1ccccc1)c1ccccc1 (centres undefined)	-9.21% (inactive)
CO[C@H](c1ccccc1)c1n[nH]c(Cc2ccccc2)n1	0.899% (inactive)
CCN1C(=O)[C@H]2CN(c3ncccn3)C[C@@H]2C12CCN(S(=O)(=O)CC(C)C)CC2	-13.4% (inactive)
CCCNS(=O)(=O)c1ccc(CCC(=O)N2CCCC2)cc1	-8.43% (inactive)
CN1C(=O)c2cc(NS(=O)(=O)c3ccccc3F)ccc2OC[C@@H]2O[C@@H](CC(=O)NC3Cc4ccccc4C3)CC[C@@H]21	-28.5% (inactive)
O=C(CN1CCCC1=O)N1CCCC2(C=Cc3ccccc3O2)CC1 (centres undefined)	-13.8% (inactive)
Cc1cc(C)nc(N2CCN(c3c4c(nc5c(-c6ccccc6)c(C)nn35)CCC4)CC2)n1	-75.6% (active)
CCCN(CCC)C(=O)NCCCCCCNC(=O)N(CCC)CCC	-0.334% (inactive)
Cc1nc(C)n(C(=O)N2CCOCC2)n1	-8.09% (inactive)
Cc1ccc(C)c(-c2coc(-c3ccc(NC(=O)Cc4cccs4)cc3)n2)c1	7.55% (inactive)
N#Cc1ccc(-c2ccc([C@@H]3[C@@H](CO)N4C(=O)CNC[C@H]34)cc2)cc1	-24.8% (inactive)
C[C@@H]1COCCN1c1cc(C2(S(C)(=O)=O)CC2)nc(-c2cccc3[nH]ccc23)n1	-82.8% (active)
COCCNC(=O)C[C@@H]1CC[C@H]2[C@H](COc3ccc(NS(=O)(=O)c4ccc(Cl)cc4)cc3C(=O)N2C)O1	-37.6% (inactive)
CC(=O)Nc1ccccc1OC(=O)N1CCOCC1	0.117% (inactive)
Cc1nc(C)n(CCC(=O)N2CCN(S(=O)(=O)c3ccccc3)CC2)n1	55.6% (inactive)
CC1=C(C(=O)NCCCN2CCCCC2)C2(CCN(S(C)(=O)=O)CC2)OC1=O	16.4% (inactive)

SMILES	activity change, negative = inhibition
Cc1ccsc1C(=O)N1CCCC2(C1)Nc1cccnc1NC2=NC1CCCC1 (centres undefined)	-22.8% (inactive)
COc1ccc2c(c1)NC1(CCN(S(=O)(=O)c3c(C)nn(C)c3C)CC1)c1cccn1-2	1.37% (inactive)
COc1ccc(NS(=O)(=O)c2cc3c4c(c2)CCC(=O)N4CCC3)cc1OC	2.51% (inactive)
CNS(=O)(=O)c1ccc([C@@H]2C[C@H](NC(C)=O)C[C@H](CC(C)C)O2)cc1	-22.6% (inactive)
Cc1cc(C(=O)N2CCCC(N(C)C)CC2)sc1C (centres undefined)	8.26% (inactive)
O=C1CCCCC(=O)c2ccccc2N1	-17.8% (inactive)
Cn1nc(C(=O)NCC2CCC(c3nnc(-c4ccncc4)o3)CC2)ccc1=O (centres undefined)	24.6% (inactive)
COc1cccc(-c2cn[nH]c2C2CCCN2S(=O)(=O)c2ccc(Cl)cc2)c1 (centres undefined)	-31.9% (inactive)
Cc1noc2nc(C3CCCN(C(=O)CCc4ccccc4)C3)cc(C(F)F)c12 (centres undefined)	-93.3% (active)
COc1ccc(-c2nc(Cn3nnc(C(=O)Nc4ccccc4C)c3C)c(C)o2)c(OC)c1	32.4% (inactive)
COc1ccc(NC(=O)c2cccc(CN3C[C@@H](C)O[C@@H](C)C3)c2)cc1	26.7% (inactive)
COc1c(C)cnc(CN(C)C(=O)c2cnn3cc(C)cnc23)c1C	-3.21% (inactive)
c1ccc(N2CCC3(COCCN(c4ncccn4)C3)C2)nc1 (centres undefined)	-3.03% (inactive)
CN1CCN(c2ccc3nc(-c4c(N)c5c(F)cccc5[nH]c4=O)[nH]c3c2)CC1	-66.4% (inactive) and -77.3% (active)
CCc1cccc(NC(=O)c2c(O)c3cccnc3n(-c3cccc(F)c3)c2=O)c1	-96.6% (active)
CC(C)Cc1cc(C(=O)N2CCCC3(CN(C)C(=O)O3)C2)on1 (centres undefined)	3.84% (inactive)
CC(C)(C)c1ccc(C(=O)NC(=S)Nc2ccc(N3CCCCC3)cc2)cc1	-87.8% (active)
COCCn1c(C(=O)NCCCN(C)C)cc2c1c1ccccc1n2C	-12.8% (inactive)
O=C(c1cccc(Cl)c1)N1CCC2(CC1)Nc1cc(F)ccc1-n1cccc12	50.9% (inactive)

Reference: PubChem BioAssay AID1259416 (Broad Institute, 2018)
